# In all, about 5,500 compounds went through this assay and about 2,000 (36%) were called active. About 18% were inconclusive and are not listed. Some of the results follow. Values without a mark were called inactive. Rule as the data show it: active = normalized growth mostly below about 0.91 (no sharp cut-off); inconclusive = no clear call, values can overlap the other calls; inactive = mostly above about 0.92.
# Test: chemical genetic growth profiling, strain panel (AID 1159580);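 also: tested at 20 µM; growth read once vehicle control cultures reached saturation at 30 °C; 1 = growth at the plate median or of vehicle wells; lower values mean less growth of the strain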
# Conditions: S. cerevisiae deletion strains, growth OD
# [1] = locus YAL040C, strain CLN3, stronger effect = lower value
# [2] = locus YER002W, strain NOP16, stronger effect = lower value
# [3] = locus YNL175C, strain NOP13, stronger effect = lower value
# [4] = locus YNL197C, strain WHI3, stronger effect = lower value
# [5] = locus YNL224C, strain SQS1, stronger effect = lower value
# [6] = locus YOR083W, strain WHI5 (second series), stronger effect = lower value
smiles,measurement,setting,value
CN1CCCC1CCOC(C)(c1ccccc1)c1ccc(Cl)cc1 (stereo not drawn),normalized growth,"locus YAL013W, strain DEP1, stronger effect = lower value",0.981
same,normalized growth,[1],0.986
same,normalized growth,"locus YCL061C, strain MRC1 (second series), stronger effect = lower value",0.982
same,normalized growth,"locus YDR363W, strain ESC2, stronger effect = lower value",0.983
same,normalized growth,[2],1
same,normalized growth,"locus YGR229C, strain SMI1, stronger effect = lower value",0.714 (active)
same,normalized growth,"locus YMR263W, strain SAP30, stronger effect = lower value",0.955
same,normalized growth,[3],0.995
same,normalized growth,[4],1.03
same,normalized growth,[5],1.01
same,normalized growth,[6],0.986
same,normalized growth,"locus YPL241C, strain CIN2, stronger effect = lower value",0.996
Brc1ccc([C@H]2CN3CCSC3=N2)cc1,normalized growth,[1],1.01
same,normalized growth,[2],1.03
same,normalized growth,"locus YGR078C, strain PAC10, stronger effect = lower value",1.02
same,normalized growth,"locus YJR075W, strain HOC1, stronger effect = lower value",0.983
same,normalized growth,"locus YNL153C, strain GIM3, stronger effect = lower value",0.997
same,normalized growth,[3],1.01
same,normalized growth,[4],1.01
same,normalized growth,[5],1.01
same,normalized growth,"locus YNL322C, strain KRE1, stronger effect = lower value",0.997
same,normalized growth,[6],1.02
Clc1cc(Cl)cc(C=NCc2ccccc2)c1,normalized growth,"locus YAR019C, strain CDC15, stronger effect = lower value",0.958
same,normalized growth,"locus YBL105C, strain PKC1, stronger effect = lower value",0.946
same,normalized growth,"locus YBR135W, strain CKS1, stronger effect = lower value",0.961
same,normalized growth,"locus YBR136W, strain MEC1, stronger effect = lower value",0.957
same,normalized growth,"locus YBR160W, strain CDC28, stronger effect = lower value",0.955
same,normalized growth,"locus YDL017W, strain CDC7, stronger effect = lower value",0.951
same,normalized growth,"locus YDL028C, strain MPS1, stronger effect = lower value",0.958
same,normalized growth,"locus YDL101C, strain DUN1, stronger effect = lower value",0.964
same,normalized growth,"locus YDL108W, strain KIN28, stronger effect = lower value",0.964
same,normalized growth,"locus YDL132W, strain cdc53, stronger effect = lower value",0.959
same,normalized growth,"locus YDL214C, strain PRR2, stronger effect = lower value",0.665 (active)
same,normalized growth,"locus YDR052C, strain DBF4, stronger effect = lower value",0.957
same,normalized growth,"locus YDR054C, strain cdc34, stronger effect = lower value",0.95
same,normalized growth,"locus YDR226W, strain ADK1, stronger effect = lower value",0.957
same,normalized growth,"locus YDR477W, strain SNF1, stronger effect = lower value",0.621 (active)
same,normalized growth,"locus YER123W, strain YCK3, stronger effect = lower value",0.364 (active)
same,normalized growth,"locus YER133W, strain GLC7, stronger effect = lower value",0.625 (active)
same,normalized growth,"locus YFL009W, strain cdc4, stronger effect = lower value",0.961
same,normalized growth,"locus YFL029C, strain CAK1, stronger effect = lower value",0.961
same,normalized growth,"locus YFR003C, strain YPI1, stronger effect = lower value",0.95
same,normalized growth,"locus YFR019W, strain FAB1, stronger effect = lower value",0.501 (active)
same,normalized growth,"locus YFR028C, strain CDC14, stronger effect = lower value",0.967
same,normalized growth,"locus YGR040W, strain KSS1, stronger effect = lower value",0.681 (active)
same,normalized growth,"locus YGR052W, strain FMP48, stronger effect = lower value",0.627
same,normalized growth,"locus YGR092W, strain DBF2, stronger effect = lower value",0.222 (active)
same,normalized growth,"locus YHR030C, strain SLT2, stronger effect = lower value",0.322 (active)
same,normalized growth,"locus YHR079C, strain IRE1, stronger effect = lower value",0.27 (active)
same,normalized growth,"locus YHR082C, strain KSP1, stronger effect = lower value",0.616
same,normalized growth,"locus YHR205W, strain SCH9, stronger effect = lower value",0.621
same,normalized growth,"locus YIL147C, strain SLN1, stronger effect = lower value",0.947
same,normalized growth,"locus YJL095W, strain BCK1, stronger effect = lower value",0.375 (active)
same,normalized growth,"locus YJL128C, strain PBS2, stronger effect = lower value",0.93
same,normalized growth,"locus YJL157C, strain FAR1, stronger effect = lower value",0.458 (active)
same,normalized growth,"locus YJR016C, strain ILV3, stronger effect = lower value",0.961
same,normalized growth,"locus YJR066W, strain TOR1 (second series), stronger effect = lower value",0.585 (active)
same,normalized growth,"locus YJR066W, strain TOR1, stronger effect = lower value",0.433 (active)
same,normalized growth,"locus YKL048C, strain ELM1, stronger effect = lower value",0.722 (active)
same,normalized growth,"locus YKL067W, strain YNK1, stronger effect = lower value",0.58 (active)
same,normalized growth,"locus YKL101W, strain HSL1, stronger effect = lower value",0.692 (active)
same,normalized growth,"locus YKL193C, strain SDS22, stronger effect = lower value",0.956
same,normalized growth,"locus YKL203C, strain TOR2, stronger effect = lower value",0.691 (active)
same,normalized growth,"locus YLR113W, strain HOG1, stronger effect = lower value",0.375 (active)
same,normalized growth,"locus YLR133W, strain CKI1, stronger effect = lower value",0.525 (active)
same,normalized growth,"locus YLR403W, strain SFP1, stronger effect = lower value",0.479 (active)
same,normalized growth,"locus YML070W, strain DAK1, stronger effect = lower value",0.428 (active)
same,normalized growth,"locus YMR001C, strain CDC5, stronger effect = lower value",0.947
same,normalized growth,"locus YMR205C, strain PFK2 (second series), stronger effect = lower value",0.652 (active)
same,normalized growth,"locus YMR277W, strain FCP1, stronger effect = lower value",0.966
same,normalized growth,"locus YNL006W, strain LST8, stronger effect = lower value",0.95
same,normalized growth,"locus YNL020C, strain ARK1, stronger effect = lower value",0.452 (active)
same,normalized growth,"locus YNL161W, strain CBK1, stronger effect = lower value",0.95
same,normalized growth,"locus YNL183C, strain NPR1, stronger effect = lower value",0.549 (active)
same,normalized growth,"locus YNL207W, strain RIO2, stronger effect = lower value",0.963
same,normalized growth,"locus YNL222W, strain SSU72, stronger effect = lower value",0.963
same,normalized growth,"locus YNL307C, strain MCK1 (second series), stronger effect = lower value",0.489 (active)
same,normalized growth,"locus YOL078W, strain AVO1, stronger effect = lower value",0.965
same,normalized growth,"locus YOL136C, strain PFK27, stronger effect = lower value",0.328 (active)
same,normalized growth,"locus YOR061W, strain CKA2, stronger effect = lower value",0.441 (active)
same,normalized growth,"locus YOR119C, strain RIO1, stronger effect = lower value",0.744
same,normalized growth,"locus YOR231W, strain MKK1, stronger effect = lower value",0.364 (active)
same,normalized growth,"locus YOR329C, strain SCD5, stronger effect = lower value",0.946
same,normalized growth,"locus YPL031C, strain PHO85, stronger effect = lower value",0.589 (active)
same,normalized growth,"locus YPL153C, strain RAD53, stronger effect = lower value",0.534 (active)
same,normalized growth,"locus YPL204W, strain HRR25, stronger effect = lower value",0.489 (active)
same,normalized growth,"locus YPL209C, strain IPL1, stronger effect = lower value",0.957
same,normalized growth,"locus YPL256C, strain CLN2, stronger effect = lower value",0.303 (active)
same,normalized growth,"locus YPR025C, strain CCL1, stronger effect = lower value",0.953
same,normalized growth,"locus YPR106W, strain ISR1, stronger effect = lower value",0.959
same,normalized growth,"locus YPR111W, strain DBF20, stronger effect = lower value",0.957
same,normalized growth,"strain NNK1, stronger effect = lower value",0.959
same,normalized growth,"strain TSCII, stronger effect = lower value",0.954
